High-throughput results from PubChem.
Compounds with a hit are over-represented: about 21% of the library has one in this group of screens.
SARS PLpro yeast = inhibitors of SARS-CoV papain-like protease in yeast. actives 0.19% (n = 330,000). S. cerevisiae expressing SARS-CoV PLpro, growth rescue. Potency, µM (highest dose often 32.9 µM), for inactives: at the highest dose activity, positive = growth rescue, most hits filed as activators; calls by dose curve; also: potency is read from the fitted curve at half-maximal effect; 0% is about no effect; nearly all actives have a fitted effect of over 55% in size
Shiga inhibitor = Shiga toxin inhibition. actives 9.2% (n = 290,000). inhibition, % at 38.7 µM. AID 2315. Vero cells, Shiga toxin protein synthesis inhibition reporter; in the data active = inhibition mostly above about 28%, no sharp cut-off; inactive = mostly below about 43%; also: 0% is about no effect
Pf growth 48h = P. falciparum growth inhibition at 48 hours (one generation) | P. falciparum luciferase growth in erythrocytes, 48 h | Potency, µM (top dose mostly 28.7 µM), for the others: at the top dose activity change, negative = inhibition, actives largely listed as inhibitors | actives 5.9% (n = 310,000) | AID 504832; also: potency is read from the fitted curve at half-maximal effect; % is scaled to controls: 0 for no effect and ±100 for the full control effect
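Compounds are pin-transferred into medium, infected erythrocytes (2% hematocrit, 0.1% parasitemia final) are added, and plates sit one parasite generation at 37 C in 5% CO2. Detection reagent is then added and luminescence measured.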
Cycloheximide cs = counter-screen hit for Shiga toxin inhibitors, cycloheximide; cell reporter, cycloheximide protein synthesis inhibition counterscreen; max response, %; actives 12% (n = 300,000); AID 2314; in the data active = max response mostly above about 13%, no sharp cut-off; inactive = mostly below about 14%; also: read at 38.3 µM for the half of the compounds with a filed dose; 0% is about no effect
NS1 inh = inhibitors of influenza NS1 protein function; Potency, µM (titrated, usually from 46.1 µM), without a hit: at the top dose activity, positive = more growth; actives 0.4% (n = 270,000); calls by dose curve; also: potency is read from the fitted curve at half-maximal effect; actives are rising curves; nearly all actives have a fitted effect of over 50% in size
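Recovery from NS1-induced slow growth read by OD600 in budding yeast switched to galactose assay medium (pH 6.0, -URA) at 1:100 dilution. Compound 23 nl per well; the matching strain lacking NS1 serves as control.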
Pf growth 96h = P. falciparum growth inhibition at 96 hour, primary screen for plastid delayed-death inhibitors; AID 504834; P. falciparum luciferase reporter growth, 96 h; actives 6.9% (n = 320,000); Potency, µM (titrated, usually from 28.7 µM), without a hit: at the top dose activity change, negative = inhibition, most hits filed as inhibitors; also: potency is read from the fitted curve at half-maximal effect; % is scaled to controls: 0 for no effect and ±100 for the full control effect
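Delayed-death screen, second-generation endpoint: infected erythrocytes, 2% hematocrit, 0.05% parasitemia final; 96 hours at 37 C, 5% CO2; luciferase detection reagent; luminescence decrease equals reduced growth.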
* marks the source's active call; other numbers are inactive results; i = inactive; u = inconclusive; x = no result given; + = active, no number; [ ] = remark or other dose. Unless noted, calls follow the shape of the dose curve; as a rule, active = well fitted inhibition curve with a large enough effect; inconclusive = small, poorly fitted or top-dose-only effect, or another doubt; inactive = no such curve, though single readings can be large or run the other way.

SMILES | SARS PLpro yeast | Shiga inhibitor | Pf growth 48h | Cycloheximide cs | NS1 inh | Pf growth 96h
COc1ccc(C2C=C(c3ccc(C)c(C)c3)Nc3ncnn32)c(OC)c1OC (stereo not drawn) | 2% | -10 | x | -2 | -75% | 9.3µM*
CC(C)(C)c1ccc(OCCC(=O)OCC(=O)Nc2cccnc2Cl)cc1 | -7% | x | -16% | x | x | 3%
COc1cccc(CC(=O)N[C@@H](CCSC)c2nc3ccccc3[nH]2)c1 | -3% | -13 | u | 2 | x | -2%
Fc1ccccc1CSc1nnc(-c2ccccc2)o1 | -14% | 75* | 258% | 50* | -94% | x
COc1ccc(Cl)cc1N(CC(=O)NCC(C)C)S(=O)(=O)c1ccc(C)c([N+](=O)[O-])c1 | 12% | -14 | -12% | 1 | 11% | 9.3µM*
COc1ccc(CNC(=O)c2ccc(Br)o2)cc1 | -20% | 14 | 51% | 17 | -52% | 37%
CC(C)(CNC(=O)Cc1ccc(NS(=O)(=O)c2cccc(C(F)(F)F)c2)cc1)N1CCOCC1 | 1% | x | u | x | x | u
Nc1c2c(nc3ccccc13)CCCC2=O | 0% | 14 | -3% | 17* | 6% | -11%
O=C(Nc1nnc(-c2ccc3c(c2)OCCO3)o1)C1CCCCC1 | -7% | 131* | 395% | 43* | x | 150%
COc1ccccc1N(Cc1ccccc1)S(=O)(=O)c1cccc(C(=O)NCC2CCCO2)c1 (stereo not drawn) | 4% | x | u | x | x | u
O=c1ccc(Oc2nc(N3CCCCC3)nc(N3CCCCC3)n2)n[nH]1 | 3% | 12 | 14% | -6 | 0% | 3.7µM*
COCCn1c(C)cc(/C=C2/SC(=O)N(CC(=O)N3CCCC3)C2=O)c1C | -1% | 16 | 1% | 8 | 25% | 30%
CC(C)(C)N1C(=O)[C@H]2[C@@H](c3ccc(Br)cc3)N3C(=O)N(c4cccc(Br)c4)C(=O)[C@@]3(Cc3ccccc3)[C@H]2C1=O | -2% | 3 | u | 4 | 23% | u
Cc1ccnc(Cc2ccccc2)n1 | 0% | -4 | -7%[0.00184 µM] | -4 | 7% | 30%
c1ccc(-c2csc(NC3CCCCC3)n2)cc1 | -3% | 148* | 6% | 56* | -6% | -62%
O=C(OCc1nc2ccccc2s1)c1ccc(Br)o1 | -11% | 80* | 50% | 28* | x | 9%
Cc1ccc(Cl)cc1N1CCN(C(=O)C2CCC(=O)N(C3CCCCCC3)C2)CC1 (stereo not drawn) | -4% | 1 | 12µM* | -2 | 12% | u
COc1cc(OC)c(N(C)S(=O)(=O)c2cccc(C(=O)OCC(=O)c3c[nH]c4ccccc34)c2)cc1Cl | 4% | 19 | 1.9µM* | -4 | u | u
COc1ccc(C2C(C#N)=C(N)N(c3sc4c(c3C#N)CCCC4)C3=C2C(=O)CC(C)(C)C3)cc1 (stereo not drawn) | 1% | 15 | 6.6µM* | 7 | -1% | x
CC1CCc2c(sc(NC(=O)CSc3nnc(-c4ccccc4)o3)c2C#N)C1 (stereo not drawn) | 6% | + | 18% | 23* | 11% | 288%
Nn1c(SCc2ccccc2)nc2c(cnn2-c2ccccc2)c1=O | -1% | 76* | 31% | 23* | -8% | 0%
COc1ccc(OCC(=O)Nc2nc3ccccc3[nH]2)cc1 | 4% | 38* | x | 22* | -52% | 52%
Cc1ccccc1NC(=O)Cc1nc(COC(=O)CCNS(=O)(=O)c2ccccc2)cs1 | 1% | x | 10µM* | x | x | u
Cc1ccc(OCC(=O)NNC(=O)c2ccoc2C)c(Br)c1 | 10% | 23 | 35% | 8 | 9% | 12%
CN(C)c1ccc(C(=O)/C=C/c2ccc(Br)cc2)cc1 | 10% | 58* | 0% | 23* | 3% | 8%
SMILES | SARS PLpro yeast | Shiga inhibitor | Pf growth 48h | Cycloheximide cs | NS1 inh | Pf growth 96h
CCC(C(=O)Nc1ccc(C(=O)N2CCCC2)cc1)c1ccccc1 (stereo not drawn) | 1% | -16 | -12% | 8 | x | 23%
CCOC(=O)C(NC(=O)CC)C(O)c1cccc([N+](=O)[O-])c1 (stereo not drawn) | 13% | -8 | 4% | -2 | -1% | -6%
CC(NC(=O)c1ccc(OC2CCN(Cc3ccccn3)CC2)cc1)c1ccccc1 (stereo not drawn) | 0% | -10 | u | 0 | -1% | 12µM*
O=C(OCC(=O)N1CCc2ccccc2C1)c1ccc(O)cc1 | -3% | x | x | x | x | x
Cc1ccc(S(=O)(=O)N(C)c2ccc(C(=O)Nc3ccc(C)cn3)cc2)cc1 | -4% | x | 12µM* | x | x | u
Cc1cccc(C(=O)OCC(=O)N2CCCC2=O)c1[N+](=O)[O-] | 2% | x | 32% | x | x | 30%
CCOC(=O)N1CCN(C(=O)C2CC(=O)N(c3ccc(OC)cc3)C2c2ccc(OC)cc2)CC1 (stereo not drawn) | -1% | 7 | 9.3µM* | -2 | -3% | u
